Rows were chosen to be rich in hits. Some 14% of all compounds tested hit in one or more screens of this group.
A350_autofl: compounds fluorescent in Alexa 350 spectral region; Compound autofluorescence, 340/450 nm, Alexa 350 dye-equivalents; stronger effect = higher value; max dye-equivalent concentration, M; 11% of 59,000 active; in the data active = max dye-equivalent concentration above about 10 nM; inconclusive = mostly about 1.1 nM to 9.6 nM
AID923: qHTS Assay for Allosteric/Competitive Inhibitors of Caspase-1: Spectroscopic Profiling in AFC Spectral Region; compound fluorescence, AFC spectral region (405/520 nm); Potency, µM (series often up to 57.5 µM), for inactives: top-dose fluorescence increase, actives largely listed as activators; 1.1% of 75,000 active; note: potency is the fitted concentration of half-maximal effect; 0% is about no effect
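Compound autofluorescence profiled at 405 nm ex/520 nm em during kinetic caspase 1 run (50 nM enzyme, 5 uM Ac-WEHD-AFC, HEPES pH 7.5, 10 mM DTT). Titration up to 57 uM; baseline from regression intercept, normalized to AFC standard curve.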
HSD17B_inh: inhibitors of human HSD17B10 dehydrogenase; AID 893; Potency, µM (highest dose often 57.1 µM), without a hit: at the highest dose activity change, negative = inhibition, actives largely listed as inhibitors; 7.6% of 75,000 active; recombinant HSD17B10, NADH fluorescence kinetic; Q99714;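 note: the protocol describes HADH2 (HSD17B10) and not the HSD17B4 of the title; potency is the fitted concentration of half-maximal effect; % is set by controls: 0 for no effect and ±100 for the full control effect; nearly all actives have a fitted effect of over 70% in size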
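Activity followed as NADH fluorescence increase (ex 360, em 450 nm) every 30 seconds for 4 min, using final 90 uM beta-hydroxybutyryl CoA and 1 mM NAD+. Recombinant His-tagged enzyme, 20 nM, pH 9.0 Tris buffer, 15 min compound preincubation.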
CRE_Fsk_mod: modulators of forskolin-stimulated CRE signaling in CHO cells; CHO CRE-bla reporter (cAMP response element driving beta-lactamase), forskolin EC10, beta-lactamase ratio; 2.5% of 71,000 active; Potency, µM (doses to about 38.2 µM), for the others: at the top dose activity change, negative = inhibition, usual class: activators; active = well fitted activation curve with a large enough effect in the signal ratio, with a control signal flat, not every such curve was filed as active; inconclusive = small, poorly fitted or top-dose-only effect, or effect the other way, or a change in a side signal; the % refers to the signal ratio; note: potency is the fitted concentration of half-maximal effect; % of control where 0% means no effect
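Forskolin analogue NKH 477 at EC10 stimulated CRE-driven beta-lactamase in CHO cells alongside compound dilution series. Beta-lactamase was measured with CCF4, excitation 405 nm, emission ratio 460/530 nm.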
4MU_fluor: compound fluoresces in the 4-MU spectral region; max dye-equivalent concentration, M; compound autofluorescence, 340/450 nm, 4-MU equivalents; stronger effect = higher value; 11% of 59,000 active; in the data active = max dye-equivalent concentration above about 10 nM; inconclusive = mostly about 1.1 nM to 9.6 nM
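Compounds in 100 mM Tris, pH 8.0, sat 15 min at room temperature before fluorescence was read at 340 nm excitation/450 nm emission; a per-plate six-point 4-MU standard curve converted signals to dye-equivalent concentration at each compound concentration.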
HADH2_inh: HADH2 (human) dehydrogenase inhibition; Q99714; recombinant HADH2, NADH fluorescence, beta-hydroxybutyryl-CoA; Potency, µM (doses to about 57.1 µM), for the others: at the top dose activity change, negative = inhibition, usual class: inhibitors; 3.4% of 73,000 active; note: potency is the fitted concentration of half-maximal effect; % is set by controls: 0 for no effect and ±100 for the full control effect; nearly all actives have a fitted effect of over 60% in size
Target sequence (Q99714 whole entry, looked up, one chain of several): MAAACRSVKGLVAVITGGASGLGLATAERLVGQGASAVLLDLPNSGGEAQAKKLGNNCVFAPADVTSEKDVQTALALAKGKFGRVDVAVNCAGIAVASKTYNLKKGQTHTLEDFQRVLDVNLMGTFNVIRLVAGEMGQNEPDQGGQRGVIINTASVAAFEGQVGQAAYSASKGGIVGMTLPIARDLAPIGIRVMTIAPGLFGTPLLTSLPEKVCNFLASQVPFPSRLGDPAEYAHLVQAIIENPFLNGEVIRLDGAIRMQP
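Buffer 100 mM Tris-HCl pH 9.0/0.01% Tween-20; HADH2 20 nM; NAD+ 1 mM; beta-hydroxybutyryl-CoA 90 uM (all final). 15 min cpd preincubation, RT.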
CHO_tox_24h: CHO cell toxicity at 24 h by ATP luminescence. 120 tested, under 10 active. AID 905. shares compounds with CRE_Fsk_mod. CRE-bla CHO viability, ATP luminescence, 24 h. activity, negative = viability loss, % at 46.1 µM
CHO_via_40h: reduces CRE-bla CHO cell viability after 40 hours. shares compounds with CRE_Fsk_mod. CRE-bla CHO viability, ATP luminescence, 40 h. Potency, µM, for inactives: max response, most hits filed as inhibitors. 120 tested, under 10 active. AID 906
CRE-luc_potent: boosts CRE luciferase signal in HEK293 cells | shares compounds with CRE_Fsk_mod | HEK293 CRE-luc2P, NKH477 EC10 potentiation, luminescence, 4 h | Potency, µM (top dose mostly 38.3 µM), inactives show at the top dose activity, positive = activation, hits mostly activators | 80% of 120 active | AID 907
The depositor's hits bear a star; i = inactive; ? = inconclusive; / = no result given; [ ] = dose if it differs, or a comment. Unless noted, calls come from the whole dose curve; as a rule, active = well fitted curve in the direction sought with a large enough effect; inconclusive = small, poorly fitted or top-dose-only effect, or another doubt; inactive = no such curve, though single readings can be large; an effect the other way counts as inactive or inconclusive.

SMILES A350_autofl AID923 HSD17B_inh CRE_Fsk_mod 4MU_fluor HADH2_inh others
Nc1nc2ccc(Cl)cc2c2nc(-c3ccco3)nn12 i -2.8% 5.7% 0.2µM* i 7.5% CHO_tox_24h=-26.0;CHO_via_40h=?;CRE-luc_potent=?
O=C(Oc1ccc(S(=O)(=O)F)cc1F)c1ccccc1Cl i 0.6%[11.5_µM] 0.3%[11.4_µM] -12.6%[7.6_µM] i -0.8%[11.4_µM]
CN(N=O)c1cc(O)ccc1O i 2.5% 10µM* -3.3% i 2µM*
COc1cc(CCN)ccc1O i 0.5% 5.0% -1.9% i 9.3%
O=C(O)C[C@H]1OCC=C2CN3CC[C@]45c6ccccc6N[C@@H]4[C@H]1[C@H]2C[C@H]35 i -0.6%[11.5_µM] 2.3%[11.4_µM] -0.7%[7.6_µM] i 0.4%[11.4_µM]
NNc1nncn1N i 1.3%[11.5_µM] -16.5%[11.4_µM] 28.1%[7.6_µM] i ?
C[C@@H]1O[C@H]1P(=O)(O)O i -4.3% 4.8% -10.1% i -6.1%
Cc1ccc(O)cc1 / 3.1% -0.2% -7.5% / -4.6%
Cc1ccc(-c2cn3c(=S)[nH]nc3s2)cc1 i 0.9% ? 4.8% i 31.6µM*
COc1ccc(Cc2nccc3cc(OC)c(OC)cc23)cc1OC ? -2.2% 9.4% 0.158µM* ? 11.9% CHO_tox_24h=?;CHO_via_40h=?;CRE-luc_potent=0.708µM*

Bioassay records from PubChem BioAssay.
